Experimental data taken from PubChem BioAssay (NCI).
The panel holds about 83,000 compounds, 20% with a hit somewhere; the sample as a whole holds those more often.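 Treatment: one concentration, 48 hours, 96-well format. Scoring: percent growth, with anything below 10 considered active.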 Values without a mark were called inactive. Calls of active or inactive are those of the source.

Legend:
Assay in all cases: NCI-60 one-dose screen, 48 h (100 = growth as untreated, 0 = no growth, -100 = all killed)
Details in all cases: 10 µM
[1] = tested on: SR leukemia
[2] = tested on: RPMI-8226 leukemia
[3] = tested on: OVCAR-8 ovarian
[4] = tested on: OVCAR-5 ovarian
[5] = tested on: OVCAR-4 ovarian
[6] = tested on: SK-OV-3 ovarian
[7] = tested on: IGROV1 ovarian
[8] = tested on: OVCAR-3 ovarian
[9] = tested on: HS 578T breast
[10] = tested on: NCI/ADR-RES ovarian
[11] = tested on: T-47D breast
[12] = tested on: BT-549 breast
[13] = tested on: MDA-MB-435 melanoma
[14] = tested on: SW-620 colon
[15] = tested on: MCF7 breast
[16] = tested on: HCT-116 colon
[17] = tested on: HCC-2998 colon
[18] = tested on: KM12 colon

SMILES	growth [1]	growth [2]	growth [3]	growth [4] [%]	growth [5] [%]	growth [6]	growth [7]	growth [8]	growth [9]	growth [10]	growth [11]	growth [12]	growth [13]	growth [14]	growth [15]	growth [16]	growth [17]	growth [18]
CS(=O)(=O)c1nccc(-c2c(-c3cccc(OCCc4ccccc4)c3)nc3sccn23)n1	85.8%	96.9%	98%	103	100	96.5%	88.7%	104%	92.4%	99.9%	92.4%	116%	104%	98.2%	69.2%	83.9%	109%	104%
O=C(Cn1cc(CO)nn1)Nc1nc2ccccc2s1	100%	107%	99.4%	101	108	104%	97.8%	101%	109%	101%	110%	106%	99.7%	106%	97.9%	97.2%	109%	107%
O=C(CSc1nnc(-c2ccc(Cl)cc2)o1)Nc1ccc(C(=O)/C=C/c2ccc(Cl)cc2)cc1	98.3%	92.5%	100%	110	89.3	90.6%	108%	103%	95.9%	96.4%	98.6%	133%	98.1%	101%	78%	103%	93.1%	97.8%
COc1cc(-c2nn(-c3cccc(NC(=O)NCCNC(=O)c4ccccc4)c3)cc2-c2ccncc2)ccc1Cl	5.61% (active)	5.06% (active)	8.83% (active)	33	26.6	33.6%	28.1%	21.1%	30.9%	46.1%	-7.51% (active)	-7.03% (active)	2.69% (active)	11.8%	6.01% (active)	3.85% (active)	31.3%	12.2%
O=C1Cc2cc(CCN3CCN(c4nsc5ccccc45)CC3)c(Cl)cc2N1	86%	78.9%	93.7%	108	84.1	121%	101%	97.6%	103%	98.4%	55.2%	92.6%	90.9%	92.9%	86.1%	98.8%	120%	98.1%
CCOC(=O)c1cc(C(=O)c2ccc(F)cc2F)n2ccccc12	73%	77.6%	88%	99.7	97.8	88.7%	82.3%	103%	93.2%	88.5%	76.3%	88.5%	106%	94.5%	94.1%	92.5%	101%	96.1%
COc1ccc(-c2onc(N)c2-c2cc(OC)c3c(c2)OCO3)cc1	9.86% (active)	26.7%	39.3%	51.3	61.9	38.7%	41.5%	-1.21% (active)	33.8%	-10.2% (active)	19.3%	42.6%	-24.1% (active)	16.8%	8.88% (active)	15.5%	52.1%	21.8%
CC(=O)C1CCC2C3CC=C4CC(SC(=N)N)CCC4(C)C3CCC12C (stereo unspecified)	-36% (active)	-7.56% (active)	30.8%	80.4	50.1	75%	35.7%	63.1%	72.6%	38.2%	40.9%	76.4%	9.68% (active)	-75.2% (active)	-2.29% (active)	1.01% (active)	-52.3% (active)	31.8%
CN(C)CCC1(c2ccccc2)CCN(C)C1=O (stereo unspecified)	112%	108%	104%	107	113	100%	109%	99.5%	108%	103%	104%	106%	105%	103%	106%	110%	108%	103%
CCC(=O)OC1CCC2C3CCC(=O)OC3C(C)(CCC(=O)O)CC12C (stereo unspecified)	-21.1% (active)	6.49% (active)	61.4%	59	65.8	51.6%	25.4%	5.37% (active)	-28.7% (active)	15.8%	37.7%	-8.83% (active)	-15.3% (active)	-11.3% (active)	30.9%	5.1% (active)	5.22% (active)	25.7%
c1ccc2c(c1)Cc1ccccc1N2CCN1CCCCC1	94.1%	87.2%	91.2%	96.6	95.2	88.8%	83.5%	108%	113%	88.5%	90.3%	86.3%	106%	89.1%	89.4%	56.8%	86%	95.3%
COc1ccc(-c2csc(NC(=O)c3ccc(Cc4n[nH]c(=O)c5cccnc45)cc3)n2)cc1	118%	82.6%	93.8%	95	94.5	95.1%	75.4%	103%	99.1%	94.1%	68.8%	-17.8% (active)	98.8%	95.2%	77.4%	91.9%	90.1%	98.5%
CCOC(=O)c1cc(C(=O)c2ccc(OC)c(OC)c2)n2ccncc12	78.5%	88.3%	94.9%	124	104	64.2%	102%	108%	102%	96.9%	78.8%	84.5%	104%	100%	79.6%	93.3%	101%	101%
CCN(CC)c1ccc(/C=C2\SC(=O)C(Nc3nnc(-c4cccnc4SCc4ccccc4)o3)C2=O)cc1 (stereo unspecified)	11.8%	23.4%	24.2%	41.4	38.6	15.6%	56.5%	-13.5% (active)	26.6%	-9.88% (active)	50.3%	59.3%	-24.6% (active)	22.7%	14.3%	5.84% (active)	4.15% (active)	10.3%
COc1cc2cc(Oc3ccc(NC(=O)Nc4ccc(Cl)c(C(F)(F)F)c4)cc3)c(C)nc2cc1OC	-32.5% (active)	-26.4% (active)	7.34% (active)	18	17.1	-4.09% (active)	-7.69% (active)	-27.3% (active)	2.5% (active)	2.01% (active)	21.4%	-38.7% (active)	-25.7% (active)	7.51% (active)	2.59% (active)	–	-13.1% (active)	-16.4% (active)
COc1nc2c(c(=O)n1C)CN(c1ccccc1)C(=O)C(C)N2 (stereo unspecified)	93.6%	96%	93.4%	93.2	91.9	107%	106%	112%	105%	91%	95.5%	–	103%	99.9%	94.5%	95.4%	94.5%	105%
